AmpC inh no detg: blocks E. coli AmpC beta-lactamase in detergent-free assay | hit rate 0.52% among 330,000 | Potency, µM (top dose mostly 57.1 µM), inactives show at the top dose activity change, negative = inhibition, actives largely listed as inhibitors | AmpC nitrocefin hydrolysis, absorbance 480 nm, 0.0001% Triton | AID 485341;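 note: potency is the fitted concentration of half-maximal effect; plate controls were no compound for no effect and no enzyme for full effect; nearly all actives have a fitted effect of over 20% in size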
Target sequence (P00811 whole entry, looked up): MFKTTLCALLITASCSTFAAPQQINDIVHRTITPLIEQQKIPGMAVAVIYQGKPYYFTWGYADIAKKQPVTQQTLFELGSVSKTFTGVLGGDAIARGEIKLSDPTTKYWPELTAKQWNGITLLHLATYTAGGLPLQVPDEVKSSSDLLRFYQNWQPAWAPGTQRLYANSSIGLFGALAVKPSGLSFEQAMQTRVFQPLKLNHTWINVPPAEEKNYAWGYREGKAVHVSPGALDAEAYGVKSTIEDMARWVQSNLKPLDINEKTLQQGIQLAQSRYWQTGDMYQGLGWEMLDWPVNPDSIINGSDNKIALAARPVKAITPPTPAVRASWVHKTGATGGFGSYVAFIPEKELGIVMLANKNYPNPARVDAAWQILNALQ
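20 mM phosphate pH 7.0 + 0.01% (detergent screen) or 0.0001% Triton X-100; 5.3 nM AmpC reagent; cpd preinc 15 min RT; nitrocefin (800 uM stock) to start; A480 q20 s × 4 min; Activity was normalised to no-enzyme and no-compound control wells.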
FMDV inh: blocks foot and mouth disease virus; Potency, µM (doses to about 57.9 µM), for the others: top-dose activity change, negative = inhibition, most hits filed as inhibitors; hit rate 1.2% among 410,000; AID 1159524; FMDV antiviral cell-based qHTS; calls by dose curve; tested in HEK293T cells; note: read-out not given here; potency is the fitted concentration of half-maximal effect; nearly all actives have a fitted effect of over 45% in size
HCV inh: blocks hepatitis C virus. Huh7.5.1 HCVcc-Cre infection, luciferase reporter, 44 h. Potency, µM (top dose mostly 41.8 µM), for the others: at the top dose activity change, negative = inhibition, most hits filed as inhibitors. hit rate 3.4% among 340,000; note: potency is the fitted concentration of half-maximal effect
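Infectious HCVcc-Cre (~0.5 moi) was added to cells just after compound, with cells seeded 4 h earlier at 1,000 per well. Luciferase activity after 44 h culture reported infection; substrate was incubated 15 min at room temperature before reading.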
HCMV antiviral: blocks human cytomegalovirus replication. AID 1259415. HFF cells, HCMV-luciferase reporter, 72 h; active compounds read low. activity change, negative = inhibition, % at 57.5 µM. hit rate 4.5% among 410,000; in the data active = activity change below about -60%; inconclusive = no clear call, values can overlap the other calls; inactive = above about -39%
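Compounds were evaluated in HFFs infected with an HCMV luciferase reporter virus (MOI 1 PFU/cell). Luciferase in lysates collected 72 h post infection served as the replication measure.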
AmpC inh detg: inhibitors of E. coli AmpC beta-lactamase with detergent; AmpC hydrolysis of nitrocefin, absorbance 480 nm, 0.01% Triton; Potency, µM (highest dose often 114 µM), inactives show at the top dose activity change, negative = inhibition, actives largely listed as inhibitors; hit rate 0.041% among 370,000; AID 485294;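 note: potency is the fitted concentration of half-maximal effect; 0% = no-compound wells and -100% = no-enzyme wells; nearly all actives have a fitted effect of over 25% in size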
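AmpC (5.3 nM in the dispensed reagent) in 20 mM phosphate pH 7.0 with 0.01% (detergent screen) or 0.0001% Triton X-100 was preincubated with compounds for 15 min at room temperature. Nitrocefin was then added from an 800 uM solution, and hydrolysis was followed at 480 nm.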
* marks the source's active call; other numbers are inactive results; ? = inconclusive; / = no result given; ! = a repeat was not active; [ ] = remark or other dose. Compounds with a hit are over-represented: about 7.3% of the library has one in this group of screens. Unless noted, calls come from the whole dose curve; as a rule, active = well fitted curve in the direction sought with a large enough effect; inconclusive = small, poorly fitted or top-dose-only effect, or another doubt; inactive = no such curve, though single readings can be large; an effect the other way counts as inactive or inconclusive. Unless noted, % is set by controls: 0 for no effect and ±100 for the full control effect.

SMILES	AmpC inh no detg	FMDV inh	HCV inh	HCMV antiviral	AmpC inh detg
Cc1nc2nc(NCc3ccc(Cl)cc3)[nH]n2c(=O)c1Cc1ccccc1	/	-18.2%	/	-7.8	13.6%
COc1cccc(Nc2sc(C(=O)c3ccc(Cl)cc3)c(N)c2C(=O)NCc2ccc(C)cc2)c1	/	?	/	-80.1*	11.2%
COc1ccc(NC(=S)N2CCC(C(=O)c3ccc(F)cc3)CC2)cc1	/	24.2%	?	9.8	/
Cc1cccc(NC(=O)CN2C(=O)c3cccnc3Oc3ccc(Cl)cc32)c1C	/	-5.5%	/	0.0	13.2%
O=S(=O)(Nc1cccc(-c2nc3cccnc3s2)c1)c1ccc2c(c1)OCCO2	3.16µM*	42.6%	?	-63.6*	?
COc1cccc(-c2nn(C)c3sc(C(=O)NCCc4cccc(C)c4)cc23)c1	/	-26.2%	/	-68.7*	4.2%
CC(C)Nc1nnc(SCC(=O)Nc2ccc3c(c2)C(=O)c2ccccc2C3=O)s1	10µM*	-2.1%	?	73.3	2.5%
C[C@@H]1CN([C@H](C)CO)C(=O)CCCn2cc(nn2)CO[C@H]1CN(C)S(=O)(=O)c1ccc(Cl)cc1	/	/	/	-6.5	/
COc1ccc(Br)cc1/C=N/NS(=O)(=O)c1ccccc1	/	8.8%	/	-86.6*	/
O=C(Cn1cc2ccccc2n1)N1CCOc2ccc(C(O)C3CCCCC3)cc2C1 (stereo not drawn)	/	-12.5%	/	/	/
O=S(=O)(Nc1ccc(O)c2ccccc12)c1ccc(Br)cc1	11.2µM*	/	/	/	-3.2%
CN1CCC(Oc2ccccc2Sc2ccc(C(F)(F)F)cc2)CC1	96.4%	-24.5%	11.2µM*	?	?
C[C@@]12C(C[C@H](O)[C@@]34C[C@@H](CCC13)[C@@H](CO)C4=O)[C@](C)(C(=O)O)CC[C@@H]2O (stereo partly drawn)	/	-22.1%	/	-8.4	/
COc1ccc(CNC(=O)CN(Cc2ccc(Cl)cc2)S(=O)(=O)c2ccccc2)cc1	-18.5%	28.2µM*	-12.5%	-1.6	2.8%
COc1ccc(-c2cc3nc(C)cc(-c4ccc(OC)cc4)n3n2)cc1	41.9%	-2.8%	10µM*	19.7	-13.0%
COc1ccc(-c2nn(-c3ccccc3)cc2/C=N/Nc2ccc3ccccc3n2)cc1OC	53.5%	?	10µM*	-25.7	-5.2%
COc1ccc(C)cc1NC(=O)CSc1nc(=O)n(Cc2ccncc2)c2c1CCC2	/	0.0%	/	-103.1*	1.0%
O=C(Nc1csc([N+](=O)[O-])c1)Nc1c(Cl)cccc1Cl	-33.7%	-16.0%	-9.8%	-76.4*	5.3%
CCOC(=O)c1ccc2nc(NC(C)=O)sc2c1	-4.3%	24.4%	-14.0%	117.7	2.0%
CCn1ccnc1CN(C)Cc1cn(-c2cccc(C)c2)nc1-c1cccc(F)c1	227.8%	0.0%	3.55µM*	-38.2	-12.6%
O=C1N/C(=C\c2ccccc2)c2ccccc21	-4.7%	36.7%	7.08µM*	119.7	0.3%
CCCc1oc2ccc(NS(=O)(=O)c3ccc(OCC)cc3)cc2c1C(=O)OCC	/	33.4%	/	-65.4*	11.0%
C=CCc1cccc(/C=N/NC(=O)C(=O)Nc2ccc(C)cc2)c1O	-39.8%	15.2%	11.0%	-9.6	-2.5%
Cn1nc(C(F)(F)F)c(/C=N/OC(=O)c2ccccc2)c1SCc1ccc(Cl)cc1	-13.8%	-9.2%	?	-72.5*	-1.3%
Cc1ccc(S(=O)(=O)N2CCOCC2)cc1NC(=O)CN1CCN(C)CC1	-22.2%	-19.4%	34.5%	0.0	-1.2%
SMILES	AmpC inh no detg	FMDV inh	HCV inh	HCMV antiviral	AmpC inh detg
CCOc1ccc(S(=O)(=O)N(CC(=O)Nc2ccc(OC)cc2OC)c2ccccc2)cc1	/	-16.4%	/	-20.0	11.8%
O=C(O)CCC(=O)NNC(=O)CCCOc1ccc(Cl)cc1Cl	-7.8%	-6.8%	-17.5%	?	-7.6%
Cc1ccccc1NC(=S)NCc1ccc2c(c1)cc(C)n2C	-16.6%	14.1%	-17.2%[8.37 µM]	-4.3	?
O=[N+]([O-])c1c(NCCCO)cc(N2CCN(Cc3ccc4c(c3)OCO4)CC2)c2nonc12	197.7%	17.8µM*	?	-77.7*	-10.1%
Cc1ccc2[nH]c(=O)c(CN(C(=O)c3cccc(Cl)c3)C(C)(C)C)cc2c1	/	0.0%	/	23.4	0.7%
O=C1COc2ccc3ccccc3c21	-12.1%	3.9%	2.6%	-22.8	-4.5%
CCOC(=O)C1(CC2CC2)CCN(Cc2cnc(-c3ccc(OC)cc3)nc2)CC1	29.0%	?	?	-62.3*	1.2%
Cc1ccc(Cc2cnc(N3C(=N)SC(c4ccccc4)C3=O)s2)cc1 (stereo not drawn)	?	0.0%	-25.9%	7.5	-6.4%
COc1cccc(Cn2c3ccc(NC(=O)CCc4ccc(F)cc4)cc3c(=O)n2C)c1	/	-26.2%	/	-85.2*	/
Cc1ccc(N(CC(=O)N2CC(=O)Nc3ccccc32)S(=O)(=O)c2ccc3c(c2)OCCO3)cc1	-36.0%	5.4%	9.2%	-62.5*	?
Cn1c(=O)oc2cc(S(=O)(=O)N3CCCC(C(=O)N4CCN(c5ccccc5F)CC4)C3)ccc21 (stereo not drawn)	/	20µM*	/	-6.4	2.6%
COC(=O)c1c(NC(NC(=O)C(C)C)C(Cl)(Cl)Cl)sc2c1CCC2 (stereo not drawn)	-40.4%	-28.5%	?	?	-5.8%
CCN(CC)S(=O)(=O)c1ccc2c(c1)c(=O)c(C(=O)NCc1ccccc1Cl)cn2C	/	-11.6%	/	-64.5*	11.6%
CCCCCCCCN1C(=O)[C@@H](CC(=O)NCc2ccc(OC)c(OC)c2)C[C@@]2(C(=O)OC)C1=C[C@H](C(C)(C)C)O[C@@H]2C	/	/	/	120.0	/
COc1cc(C2Oc3cc(C4Oc5cc(O)cc(O)c5C(=O)C4O)ccc3OC2CO)ccc1O (stereo not drawn)	-17.9%	?	?	-66.8*	1.9%
COc1ccc(CNc2nc3c(c(=O)n(Cc4ccc(Cl)cc4)c(=O)n3C)n2C)cc1	-0.8%	12.6µM*	?	?	-3.4%
CC1=C(c2ccc(C)c(C)c2)S(=O)(=O)N=C1N1CCC(C(=O)NCc2ccc(Cl)cc2)CC1	/	-18.8%	/	-21.8	11.9%
CC(=O)Nc1ccc2c(c1)Cc1c(F)cccc1-2	/	98.1%	10µM*	6.8	/
CCOC(=O)c1ccccc1N/C=C/C(=O)c1cccs1	-14.7%	14.1%	?	53.8	2.6%
CC(=O)c1ccc(N2CCN(S(=O)(=O)c3ccc4c(c3)CC(C)N4C(=O)C3CC3)CC2)cc1 (stereo not drawn)	-3.1%	?	3.55µM*	-14.2	-12.8%
COc1ccc(S(=O)(=O)N2CCN(CC(=O)c3c(N)n(C)c(=O)n(C)c3=O)CC2)cc1OC	/	-7.0%	/	-3.6	/
CCOC(=O)C1(CC2CC2)CCN(Cc2cn[nH]c2-c2ccccc2)CC1	15.8%	-21.3%	1.8%	-27.6	6.4%
COc1cccc(C(=O)NCCSc2c(C)[nH]c3ccccc23)c1OC	-19.1%	?	12.6µM*	-32.1	-3.8%
CCOC(=O)c1ccc(N2C(=O)C(CC(=O)NC)N(CCc3ccc(OC)c(OC)c3)C2=S)cc1 (stereo not drawn)	211.5%	-11.7%	?	1.4	-6.5%
COc1ccc(CCN2C(=O)CC(NC34CC5CC(CC(C5)C3)C4)C2=O)cc1OC (stereo not drawn)	100.7%	?	-14.7%	-27.7	-5.3%
O=C(O)Cc1ccc(NC(=O)c2ccc3c(c2)C(=O)N(CC2CCCO2)C3=O)cc1 (stereo not drawn)	-10.2%	-17.9%	/	9.4	5.1%
Cc1noc(C)c1COc1ccccc1C(=O)NCCc1ccccc1	-14.6%	-16.0%	3.16µM*	-16.5	-10.1%

Bioassay records deposited in PubChem BioAssay by National Center for Advancing Translational Sciences (NCATS).
